# A number with no mark means an inactive call. Records with an inconclusive call do not appear. Activity calls are given as the source filed them. Unless noted, calls follow the shape of the dose curve; as a rule, active = well fitted curve in either direction with a large enough effect (not every such curve was filed as active); inconclusive = small, poorly fitted or top-dose-only effect, or another doubt; inactive = flat fitted curve, though single readings scatter.
# How the values were obtained:
# [1] = AP1 Signaling Pathway (AID 357); conditions: ME-180 AP-1-bla reporter, EGF-induced, beta-lactamase ratio, 5 h; at 17.2 µM (top of the series) unless noted;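 also: ME-180 reporter cells stimulated with EGF at its EC50 level; % is scaled to controls: 0 for no effect and ±100 for the full control effect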
# Outline: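 Cells are seeded overnight, exposed to compound titrations and an EC50 level of EGF for 5 hours at 37 °C, then loaded with CCF4 dye for 2.5 hours. Beta-lactamase activity under the AP-1 element is read as a blue/green ratio.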
# [2] = Stat Signaling Pathway (AID 446); conditions: ME-180 SIE beta-lactamase reporter, IL-6 stimulated, 5 h; at 17.2 µM (top of the series) unless noted;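 also: ME-180 cervical cancer cells given 40 pM IL-6 alongside compound; SIE-controlled beta-lactamase reporter measured as 460/530 nm FRET emission ratio; % is scaled to controls: 0 for no effect and ±100 for the full control effect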
# Outline: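 ME-180 cells carrying a SIE-driven beta-lactamase reporter are stimulated with 40 pM IL-6 for 5 h at 37C in the presence of compound. The 460/530 nm FRET substrate ratio is read after 2.5 h at RT. Data are normalised to 300 pM IL-6 and to 125 nM JAK inhibitor controls.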
# [3] = biological target: Glucocorticoid receptor (Homo sapiens) (UniProt P04150); assay: GR-GFP Redistribution (AID 450;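 active = compounds whose dose series gives a full or clear partial fitted curve of increased nuclear translocation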; also: potency is read from the fitted curve at half-maximal effect)
# [4] = biological target: Glucocorticoid receptor (Homo sapiens) (UniProt P04150); assay: GR-EFC Redistribution (AID 451; calls by dose curve; also: potency is read from the fitted curve at half-maximal effect); conditions: CHO-K1 GR-EFC translocation, beta-gal luminescence, 2 h
# Outline: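 CHO-K1 cells expressing nuclear EA and GR-ED fragments of b-gal; compounds titrated up to 46 uM final, 2 h at 37 C. GR nuclear translocation read as complemented b-gal luminescence after 1 h RT detection.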
# [5] = biological target: Mitogen-activated protein kinase 10 (Mus musculus) (UniProt Q61831); assay: JNK3 AlphaScreen Assay (AID 530);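 also: kinase came from lysate of stimulated human HepG2 cells; signal reports phosphorylation of biotinylated GST-cJun 1-79 at Ser73 with 10 µM ATP; % is scaled to controls: 0 for no effect and ±100 for the full control effect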
# Outline: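 qHTS format: compounds tested as titrations against IL-1beta/TNF-alpha-activated HepG2 lysate JNK3 with biotin-GST-cJun substrate and 10 uM ATP at room temperature. Loss of anti-phospho-cJun AlphaScreen signal indicates inhibition.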
# [6] = biological target: 3',5'-cyclic-AMP phosphodiesterase 4B (Homo sapiens) (UniProt Q07343); assay: qHTS Assay for Inhibitors of PDE-IV (AID 607; active = well fitted activation curve with a large enough effect in the main read-out, with a control signal flat, not every such curve was filed as active; also: % of control where 0% means no effect)
# Outline: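 HEK293 ACTOne cells with CNG channel (1000/well), endogenous PDE4; membrane potential dye, compounds up to 22.9 uM final. Fluorescence Ex 535/Em 590; RO 20-1724 (100 uM final) as reference.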
# [7] = biological target: Cytochrome P450 3A4 (Homo sapiens) (UniProt P08684); assay: qHTS Assay for Activators of Cytochrome P450 3A4 (AID 885; active = well fitted curve in the direction sought with a large enough effect; an effect the other way counts as inactive or inconclusive; also: nearly all actives have a fitted effect of over 65% in size)
# Outline: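 Human CYP3A4 (20 nM) with Luciferin-PPXE at 25 uM (its KM) in 200 mM KPO4; 10 min compound preincubation, then NADPH regeneration and 60 min reaction at RT. Luciferin read by luminescence; normalized to 57 uM ketoconazole full inhibition.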
# [8] = biological target: Ubiquitin carboxyl-terminal hydrolase 1 (Homo sapiens) (UniProt O94782); assay: Inhibitors of USP1/UAF1: Pilot qHTS (AID 504865; active = well fitted curve in the direction sought with a large enough effect; an effect the other way counts as inactive or inconclusive;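 also: rhodamine fluorescence freed from ubiquitin-rhodamine substrate followed over time; top concentration of the series differs between compounds; % is scaled to controls: 0 for no effect and ±100 for the full control effect; nearly all actives have a fitted effect of over 35% in size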)
# Outline: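 1nM USP1/UAF1 + cpd, 15 min RT; start w/ Ub-Rho 150nM final; kinetic FL 480/540 nm, 6 reads q60 s. Buffer 50mM HEPES pH 7.8, 0.5mM EDTA, 1mM TCEP, 0.01% Tween-20, 0.1 mg/ml BSA.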
# [9] = biological target: Cytochrome P450 3A4 (Homo sapiens) (UniProt P08684); assay: qHTS Assay for Inhibitors and Substrates of Cytochrome P450 3A4 (AID 884; active = well fitted curve in the direction sought with a large enough effect; an effect the other way counts as inactive or inconclusive; also: potency is read from the fitted curve at half-maximal effect; nearly all actives have a fitted effect of over 50% in size)
# Outline: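 20 nM human CYP3A4 with 25 uM Luciferin-PPXE (at KM) in 200 mM KPO4, preincubated 10 min with compound; NADPH regeneration started a 60 min RT reaction. Luciferin detected by luminescence, normalized to 57 uM ketoconazole as full inhibition.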
# [10] = biological target: Cytochrome P450 2C19 (Homo sapiens) (UniProt P33261); assay: qHTS Assay for Inhibitors and Substrates of Cytochrome P450 2C19 (AID 899; active = well fitted curve in the direction sought with a large enough effect; an effect the other way counts as inactive or inconclusive; also: potency is read from the fitted curve at half-maximal effect; nearly all actives have a fitted effect of over 60% in size)
# Outline: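 Luminescent read-out of luciferin formed from Luciferin-H EGE (10uM, equal to KM). Enzyme 5nM in 50mM KPO4; compound added, 10 min at 37C, then NADPH regenerating system for 60 min at 37C. Full inhibition defined by 57uM ketoconazole.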
# Cytochrome P450 3A4 (Homo sapiens), sequence (P08684 whole entry, looked up): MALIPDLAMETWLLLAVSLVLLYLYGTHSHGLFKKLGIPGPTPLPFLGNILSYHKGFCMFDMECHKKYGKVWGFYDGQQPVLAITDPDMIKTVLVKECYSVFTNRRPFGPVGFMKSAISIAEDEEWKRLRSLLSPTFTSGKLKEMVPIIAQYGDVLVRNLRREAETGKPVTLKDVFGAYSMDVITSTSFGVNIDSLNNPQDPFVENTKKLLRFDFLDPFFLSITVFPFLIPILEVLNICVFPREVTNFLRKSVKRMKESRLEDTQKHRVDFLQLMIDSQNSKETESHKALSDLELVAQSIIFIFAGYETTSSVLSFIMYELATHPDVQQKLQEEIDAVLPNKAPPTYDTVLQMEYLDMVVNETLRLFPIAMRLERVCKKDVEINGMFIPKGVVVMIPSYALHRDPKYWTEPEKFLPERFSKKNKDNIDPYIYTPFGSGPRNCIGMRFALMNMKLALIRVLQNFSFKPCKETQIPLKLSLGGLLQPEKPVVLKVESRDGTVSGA
# Glucocorticoid receptor (Homo sapiens), sequence (P04150 whole entry, looked up, the tested form may be a part): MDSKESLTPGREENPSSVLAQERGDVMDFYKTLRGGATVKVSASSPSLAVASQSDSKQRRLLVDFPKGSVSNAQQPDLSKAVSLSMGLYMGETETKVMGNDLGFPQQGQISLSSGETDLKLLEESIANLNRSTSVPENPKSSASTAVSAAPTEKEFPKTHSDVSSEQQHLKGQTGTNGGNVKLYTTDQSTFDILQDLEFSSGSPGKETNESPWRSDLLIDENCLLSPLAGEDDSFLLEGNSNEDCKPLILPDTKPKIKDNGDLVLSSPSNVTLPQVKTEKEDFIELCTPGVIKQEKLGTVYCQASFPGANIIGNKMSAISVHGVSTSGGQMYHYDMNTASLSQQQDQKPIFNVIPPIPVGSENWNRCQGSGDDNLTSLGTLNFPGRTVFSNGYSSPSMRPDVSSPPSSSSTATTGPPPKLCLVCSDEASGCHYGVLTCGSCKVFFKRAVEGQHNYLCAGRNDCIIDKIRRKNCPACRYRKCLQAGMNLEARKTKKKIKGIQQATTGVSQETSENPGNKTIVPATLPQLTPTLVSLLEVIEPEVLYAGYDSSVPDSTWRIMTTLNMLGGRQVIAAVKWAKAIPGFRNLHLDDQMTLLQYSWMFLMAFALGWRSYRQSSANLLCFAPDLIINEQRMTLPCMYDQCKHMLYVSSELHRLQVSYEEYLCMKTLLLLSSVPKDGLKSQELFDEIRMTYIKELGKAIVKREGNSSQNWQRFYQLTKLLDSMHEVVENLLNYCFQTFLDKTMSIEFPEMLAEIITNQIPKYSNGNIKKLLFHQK
# 3',5'-cyclic-AMP phosphodiesterase 4B (Homo sapiens), sequence (Q07343 whole entry, looked up): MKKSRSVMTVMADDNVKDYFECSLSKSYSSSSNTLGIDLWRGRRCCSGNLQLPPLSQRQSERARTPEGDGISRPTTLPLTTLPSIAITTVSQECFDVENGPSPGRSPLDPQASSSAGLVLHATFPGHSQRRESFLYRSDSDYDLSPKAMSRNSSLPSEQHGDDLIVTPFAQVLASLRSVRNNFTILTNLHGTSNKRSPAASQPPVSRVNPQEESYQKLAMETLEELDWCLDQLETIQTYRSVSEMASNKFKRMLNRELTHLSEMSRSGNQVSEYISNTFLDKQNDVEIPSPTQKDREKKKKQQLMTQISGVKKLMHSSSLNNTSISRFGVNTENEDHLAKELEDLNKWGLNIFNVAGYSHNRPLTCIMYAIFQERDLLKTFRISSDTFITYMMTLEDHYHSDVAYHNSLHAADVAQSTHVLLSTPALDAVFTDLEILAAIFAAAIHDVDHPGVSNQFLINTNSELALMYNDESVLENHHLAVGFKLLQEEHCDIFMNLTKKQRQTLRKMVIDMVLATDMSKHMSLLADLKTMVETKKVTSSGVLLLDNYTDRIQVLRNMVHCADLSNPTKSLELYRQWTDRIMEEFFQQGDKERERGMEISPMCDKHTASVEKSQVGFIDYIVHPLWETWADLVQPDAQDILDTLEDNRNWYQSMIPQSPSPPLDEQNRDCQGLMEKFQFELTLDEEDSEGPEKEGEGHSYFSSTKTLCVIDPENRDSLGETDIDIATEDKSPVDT
# Cytochrome P450 2C19 (Homo sapiens), sequence (P33261 whole entry, looked up): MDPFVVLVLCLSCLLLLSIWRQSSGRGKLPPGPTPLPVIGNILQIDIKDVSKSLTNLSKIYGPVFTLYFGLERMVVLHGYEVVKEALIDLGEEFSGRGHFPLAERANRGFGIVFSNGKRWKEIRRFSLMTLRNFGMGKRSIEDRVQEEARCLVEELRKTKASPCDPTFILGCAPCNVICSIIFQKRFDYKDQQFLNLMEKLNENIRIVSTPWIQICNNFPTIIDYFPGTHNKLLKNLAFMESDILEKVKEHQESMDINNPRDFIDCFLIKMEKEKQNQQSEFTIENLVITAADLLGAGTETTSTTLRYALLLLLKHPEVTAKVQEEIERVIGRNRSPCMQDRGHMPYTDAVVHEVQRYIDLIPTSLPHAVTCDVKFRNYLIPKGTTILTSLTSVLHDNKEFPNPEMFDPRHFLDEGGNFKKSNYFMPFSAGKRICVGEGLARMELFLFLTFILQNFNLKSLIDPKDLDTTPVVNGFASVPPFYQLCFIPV
# Ubiquitin carboxyl-terminal hydrolase 1 (Homo sapiens), sequence (O94782 whole entry, looked up): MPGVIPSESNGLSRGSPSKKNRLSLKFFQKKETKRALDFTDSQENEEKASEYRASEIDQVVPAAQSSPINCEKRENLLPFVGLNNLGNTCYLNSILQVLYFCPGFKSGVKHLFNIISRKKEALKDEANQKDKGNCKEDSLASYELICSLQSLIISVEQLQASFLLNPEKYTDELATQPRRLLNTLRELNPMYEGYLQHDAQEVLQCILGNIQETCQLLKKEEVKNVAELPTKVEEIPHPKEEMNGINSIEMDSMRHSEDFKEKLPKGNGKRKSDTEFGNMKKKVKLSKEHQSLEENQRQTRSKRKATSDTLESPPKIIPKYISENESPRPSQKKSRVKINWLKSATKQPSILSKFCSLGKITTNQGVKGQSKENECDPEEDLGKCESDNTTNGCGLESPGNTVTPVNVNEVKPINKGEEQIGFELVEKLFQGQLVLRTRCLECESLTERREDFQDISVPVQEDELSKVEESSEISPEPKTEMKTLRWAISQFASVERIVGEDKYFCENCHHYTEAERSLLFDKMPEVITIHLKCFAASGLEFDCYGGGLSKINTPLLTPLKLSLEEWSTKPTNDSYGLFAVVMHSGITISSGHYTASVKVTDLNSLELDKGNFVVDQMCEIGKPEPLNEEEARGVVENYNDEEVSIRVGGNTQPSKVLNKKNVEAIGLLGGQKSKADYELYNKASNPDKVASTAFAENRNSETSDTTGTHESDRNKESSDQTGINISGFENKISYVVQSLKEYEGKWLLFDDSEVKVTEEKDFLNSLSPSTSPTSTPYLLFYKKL
smiles,measurement,setting,value
CC1(C)C2CCC1(C)C(NC(=O)CCN1CCCCC1)C2 (stereo unspecified),"activity change, negative = inhibition",[1],6.22%
same,"activity, negative = inhibition",[2],8.36%
same,Potency,[3],> 20.6 µM
COCCCNC(=O)c1c(N)n(/N=C/c2cccs2)c2nc3ccccc3nc12,"activity change, negative = inhibition",[1],24.9%
same,"activity, negative = inhibition",[2],21.4%
same,Potency,[3],> 20.6 µM
C[N+](C)(C)CCN(Cc1cccs1)c1ccccn1,"activity change, negative = inhibition",[1],-6.68% [at 7.69 µM]
same,"activity, negative = inhibition",[2],-4.68% [at 7.69 µM]
same,Potency,[3],> 46 µM
same,Potency,[4],> 9.22 µM
same,"activity change, negative = inhibition",[5],0.454% [at 11.4 µM]
same,Potency,[6],inactive
CCCCCCCCN[C@@H](C)[C@H](O)c1ccc(SC(C)C)cc1,"activity change, negative = inhibition",[1],0.133%
same,"activity, negative = inhibition",[2],7.39%
same,Potency,[3],> 20.6 µM
same,Potency,[4],> 20.6 µM
same,Potency,[5],inactive
same,Potency,[7],inactive
same,Potency,[8],inactive
NC(=O)/C(=C\c1ccncc1)c1cccc2ccccc12,"activity change, negative = inhibition",[1],-11.2% [at 7.69 µM]
same,"activity, negative = inhibition",[2],-3.8% [at 7.69 µM]
same,Potency,[3],> 46 µM
same,Potency,[4],> 9.22 µM
same,"activity change, negative = inhibition",[5],1.18% [at 11.4 µM]
same,Potency,[6],inactive
same,Potency,[9],3.16 µM (active)
same,"activity change, positive = activation",[7],-72.7% [at 11.4 µM]
same,Potency,[10],2.51 µM (active)
CCc1c(C)c2cc(Cl)c(O)c(CN3CCCCC3)c2oc1=O,"activity change, negative = inhibition",[1],3.67%
same,"activity, negative = inhibition",[2],11.7%
same,Potency,[3],> 20.6 µM

# Source: PubChem BioAssay (NCATS)
